This note sets out measurements from ChEMBL document CHEMBL1157539, “Thousands of chemical starting points for antimalarial lead identification” (Nature, 2010).

As a reminder, the Inhibition is the drop in the measured response relative to a control, in per cent. A high value points to a strong effect.

Holding throughout (assay type): functional
In assay [1] the test system is Plasmodium falciparum. Kind of assay: GSK_TCMDC: Inhibition of Plasmodium falciparum 3D7 in whole red blood cells, using parasite LDH activity as an index of growth. Test compounds present at 2uM.
Assay [2] has as its system Plasmodium falciparum. Nature of the assay: GSK_TCMDC: Inhibition of Plasmodium falciparum Dd2 in whole red blood cells, using parasite LDH activity as an index of growth. Test compounds present at 2uM.
The test system of assay [3] is HepG2. Kind of assay: GSK_TCMDC: Percent inhibition of human HepG2 cell line. Test compounds present at 10uM.

As to `COc1ccccc1CCC(C)(C)NC(=O)CC(CCc1ccccc1)Nc1ccc(C#N)c2ccccc12` (stereo not given), the Inhibition in assay [1] was 94%; in assay [2], 65%; in assay [3], 6%.

Take `CC(C)c1ccc(NC(=O)N[C@H]2CCN(CCCCCNC(=O)/C=C/c3ccc(Cl)c(Cl)c3)C2)cc1`: the Inhibition in assay [1] was 100%; in assay [2], 14%; in assay [3], 56%.

`COc1ccc2nccc([C@@H](O)CN3CCC(NC(=O)C(=Cc4ccc(C#N)cc4)c4ccc(-c5ccccc5)cc4)CC3)c2c1`: the Inhibition in assay [1] turned out to be 100%; in assay [2] it was 84%; in assay [3] it was 5%.

Regarding `Cc1cccc(-c2nn(-c3ccccc3)c3[nH]c(=O)c(CNC4CCCC4)cc23)c1`, the Inhibition in assay [1] is 98%; in assay [2] it was 97%; in assay [3], 18%.

In the case of `Nc1nc(N)c2cc(N(Cc3ccccc3)Cc3ccccc3)ccc2n1`, the figures for the Inhibition in assay [1], in assay [2] and in assay [3] were 99%, 88% and 69%, respectively.

For the compound `O=C(/C=C/c1ccc(Cl)c(Cl)c1)NCCCCCN1CCC(NC(=O)Nc2cc(Cl)cc(Cl)c2)CC1`, the Inhibition was 94% in assay [1], 5% in assay [2] and 98% in assay [3].

Regarding `CN(C)CCCNc1ncnc2c1[nH]c1ccc(Cl)cc12`, the Inhibition in assay [1] is listed as 99%; in assay [2], 3%; in assay [3], 2%.

As to `O=C(NCCCCCN1CCCN(C(=O)Nc2ccc(Cl)c(C(F)(F)F)c2)CC1)C1CC1c1ccc(Cl)c(Cl)c1` (stereo not given), the Inhibition worked out at 100% in assay [1], 1% in assay [2] and 41% in assay [3].

In the case of `O=C(c1cccs1)N1CCN(c2ccc([N+](=O)[O-])c(NC3CC3)c2)CC1`, the Inhibition in assay [1] is on record as 100%; in assay [2], 95%; in assay [3], 0%.

In the case of `Cc1ccc(C)c(-n2c(SCC(=O)Nc3ccc(C(N)=O)cc3)nnc2-c2cccc(Cl)c2)c1`, the Inhibition amounted to 92% in assay [1], 91% in assay [2] and 6% in assay [3].
